Several values for one entry are separate records, joined by “and”; a condition that tells them apart may be missing. Equal values may be shown once. A number with no mark means an inactive call. Inconclusive results are not listed. Where a call stands in place of a potency, no number is given. Activity calls are given as the source filed them. Unless noted, calls come from the whole dose curve; as a rule, active = well fitted curve in the direction sought with a large enough effect; inconclusive = small, poorly fitted or top-dose-only effect, or another doubt; inactive = no such curve, though single readings can be large; an effect the other way counts as inactive or inconclusive.
Columns and labels:
[1] = AP1 Signaling Pathway (AID 357; active = well fitted curve in either direction with a large enough effect, not every such curve was filed as active;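 note: ME-180 reporter cells stimulated with EGF at its EC50 level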); settings: ME-180 AP-1-bla reporter, EGF-induced, beta-lactamase ratio, 5 h; at 7.69 µM (top of the series) unless noted
How it was run: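 Beta-lactamase reporter under AP-1 response element, ME-180 background. Stimulus: EC50 EGF. Compound exposure 5 h, 37 °C. Detection: CCF4, 2.5 h RT, 460/530 nm. Values: AC50 from titration.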

[2] = biological target: Cytochrome P450 1A2 (Homo sapiens) (UniProt P05177); assay: p450-cyp1a2 (AID 410; calls by dose curve; note: potency is the fitted concentration of half-maximal effect)
Chain of Cytochrome P450 1A2 (Homo sapiens) (P05177 whole entry, looked up): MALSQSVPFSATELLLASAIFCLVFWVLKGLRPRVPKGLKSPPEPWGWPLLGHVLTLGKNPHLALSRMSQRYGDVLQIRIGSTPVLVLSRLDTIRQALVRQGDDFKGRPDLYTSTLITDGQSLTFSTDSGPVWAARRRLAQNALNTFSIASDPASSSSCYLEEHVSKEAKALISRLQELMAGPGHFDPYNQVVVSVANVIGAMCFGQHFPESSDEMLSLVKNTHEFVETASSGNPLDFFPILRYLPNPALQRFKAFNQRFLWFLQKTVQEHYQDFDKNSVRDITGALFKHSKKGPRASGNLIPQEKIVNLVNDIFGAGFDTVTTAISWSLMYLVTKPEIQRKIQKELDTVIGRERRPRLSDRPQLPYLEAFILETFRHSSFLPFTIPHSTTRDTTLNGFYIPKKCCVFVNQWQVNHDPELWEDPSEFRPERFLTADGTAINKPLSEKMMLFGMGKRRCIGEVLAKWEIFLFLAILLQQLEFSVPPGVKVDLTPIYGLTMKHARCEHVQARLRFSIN
How it was run: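 20nM CYP1A2, 100uM Luciferin-ME (=Km), 100mM KPO4; cpd 10 min RT; +NADPH regen, 60 min RT; stop/detect 20 min; luminescence. Normalized to furafylline 57 uM = full inhibition.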

[3] = NFAT Signaling Pathway (AID 444; active = well fitted curve in either direction with a large enough effect, not every such curve was filed as active;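 note: carbachol stimulus at about its EC50 of 1 µM final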); settings: Jurkat NFAT-bla M1, carbachol, beta-lactamase ratio, 5 h; at 7.69 µM (top of the series) unless noted
How it was run: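 Jurkat cells with NFAT-driven β-lactamase reporter and co-expressed M1 receptor, stimulated with carbachol (final 1 uM, ~EC50), compound titration, 5 h at 37 °C. CCF4 loaded 1 h at RT; 460/530 nm ratio gave %activity and AC50.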

[4] = Stat Signaling Pathway (AID 446; active = well fitted curve in either direction with a large enough effect, not every such curve was filed as active;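 note: ME-180 cervical cancer cells given 40 pM IL-6 alongside compound; SIE-controlled beta-lactamase reporter measured as 460/530 nm FRET emission ratio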); settings: ME-180 SIE beta-lactamase reporter, IL-6 stimulated, 5 h; at 7.69 µM (top of the series) unless noted
How it was run: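 Compound effects on IL-6-induced STAT reporter activity were measured in ME-180 cells. After overnight culture, cells were co-treated with 40 pM IL-6 for 5 hrs before beta-lactamase substrate loading at room temperature.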

[5] = biological target: Glucocorticoid receptor (Homo sapiens) (UniProt P04150); assay: GR-GFP Redistribution (AID 450;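 active = compounds whose dose series gives a full or clear partial fitted curve of increased nuclear translocation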; note: potency is the fitted concentration of half-maximal effect); settings: U2OS GR-GFP nuclear translocation, laser cytometry, 2 h
Chain of Glucocorticoid receptor (Homo sapiens) (P04150 whole entry, looked up, the tested form may be a part): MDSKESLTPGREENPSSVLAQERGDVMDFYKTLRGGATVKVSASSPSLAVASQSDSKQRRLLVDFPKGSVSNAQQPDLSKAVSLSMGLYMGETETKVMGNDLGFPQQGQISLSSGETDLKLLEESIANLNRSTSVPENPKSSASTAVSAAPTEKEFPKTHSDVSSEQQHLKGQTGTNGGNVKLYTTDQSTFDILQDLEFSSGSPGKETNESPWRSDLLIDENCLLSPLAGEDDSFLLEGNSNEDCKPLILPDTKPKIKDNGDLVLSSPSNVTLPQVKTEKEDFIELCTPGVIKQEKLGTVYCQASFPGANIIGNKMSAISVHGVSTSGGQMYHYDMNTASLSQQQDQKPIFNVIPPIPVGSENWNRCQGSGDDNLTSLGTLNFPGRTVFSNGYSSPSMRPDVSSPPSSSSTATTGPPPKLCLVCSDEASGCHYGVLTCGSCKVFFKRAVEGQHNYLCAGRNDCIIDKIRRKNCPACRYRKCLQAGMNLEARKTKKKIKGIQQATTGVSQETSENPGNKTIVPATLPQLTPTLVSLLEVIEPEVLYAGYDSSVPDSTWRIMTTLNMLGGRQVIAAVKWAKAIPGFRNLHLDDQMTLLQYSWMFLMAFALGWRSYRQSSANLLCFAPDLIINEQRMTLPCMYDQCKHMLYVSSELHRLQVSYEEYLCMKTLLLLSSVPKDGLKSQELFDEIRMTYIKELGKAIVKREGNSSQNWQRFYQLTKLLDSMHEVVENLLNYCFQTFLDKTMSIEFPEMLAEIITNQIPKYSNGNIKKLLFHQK

[6] = biological target: Glucocorticoid receptor (Homo sapiens) (UniProt P04150); assay: GR-EFC Redistribution (AID 451; calls by dose curve; note: potency is the fitted concentration of half-maximal effect); settings: CHO-K1 GR-EFC translocation, beta-gal luminescence, 2 h
How it was run: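 CHO-K1 cells expressing nuclear EA and GR-ED fragments of b-gal; compounds titrated up to 46 uM final, 2 h at 37 C. GR nuclear translocation read as complemented b-gal luminescence after 1 h RT detection.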

[7] = biological target: Mitogen-activated protein kinase 10 (Mus musculus) (UniProt Q61831); assay: JNK3 AlphaScreen Assay (AID 530; active = well fitted curve in either direction with a large enough effect, not every such curve was filed as active;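 note: kinase came from lysate of stimulated human HepG2 cells; signal reports phosphorylation of biotinylated GST-cJun 1-79 at Ser73 with 10 µM ATP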)
How it was run: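 HepG2 lysate (IL-1b/TNFa pre-activated) + biotin-GST-cJun 1-79 + anti-pSer73 cJun; cpd titration, 15 min RT; ATP 10 uM start; Tris pH 7.6, MgCl2, DTT, vanadate; beads in EDTA buffer; AlphaScreen.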

[8] = biological target: 3',5'-cyclic-AMP phosphodiesterase 4B (Homo sapiens) (UniProt Q07343); assay: qHTS Assay for Inhibitors of PDE-IV (AID 607; active = well fitted activation curve with a large enough effect in the main read-out, with a control signal flat, not every such curve was filed as active)
Chain of 3',5'-cyclic-AMP phosphodiesterase 4B (Homo sapiens) (Q07343 whole entry, looked up): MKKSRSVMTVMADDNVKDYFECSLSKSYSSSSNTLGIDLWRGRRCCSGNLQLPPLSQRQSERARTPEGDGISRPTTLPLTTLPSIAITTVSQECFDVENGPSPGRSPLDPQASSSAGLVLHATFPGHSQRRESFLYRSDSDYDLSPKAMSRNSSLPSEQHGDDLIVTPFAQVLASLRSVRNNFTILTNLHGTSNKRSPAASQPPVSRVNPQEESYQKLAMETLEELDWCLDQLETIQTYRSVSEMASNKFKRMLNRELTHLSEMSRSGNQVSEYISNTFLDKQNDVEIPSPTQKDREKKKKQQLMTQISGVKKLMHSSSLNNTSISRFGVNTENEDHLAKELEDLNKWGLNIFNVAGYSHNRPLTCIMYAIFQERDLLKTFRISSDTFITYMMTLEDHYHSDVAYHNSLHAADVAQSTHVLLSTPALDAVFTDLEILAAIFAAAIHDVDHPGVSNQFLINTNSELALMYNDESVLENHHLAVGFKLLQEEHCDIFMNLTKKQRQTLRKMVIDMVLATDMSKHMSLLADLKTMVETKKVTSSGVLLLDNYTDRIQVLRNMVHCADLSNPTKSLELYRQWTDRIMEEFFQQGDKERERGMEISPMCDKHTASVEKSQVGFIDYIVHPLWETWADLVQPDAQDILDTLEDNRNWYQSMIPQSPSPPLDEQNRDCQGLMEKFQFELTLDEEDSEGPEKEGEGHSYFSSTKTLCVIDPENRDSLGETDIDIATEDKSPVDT
How it was run: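 ACTOne HEK293 cells carry a modified cAMP-gated CNG channel and express endogenous PDE4; plated 1000 cells/well, compounds up to 22.9 uM final. Membrane-potential dye fluorescence (ex 535/em 590) was read; parental cells received 10 uM forskolin + 100 uM RO 20-1724.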

[9] = biological target: Cytochrome P450 2C9 (Homo sapiens) (UniProt P11712); assay: qHTS Assay for Inhibitors and Substrates of Cytochrome P450 2C9 (AID 883); note: nearly all actives have a fitted effect of over 60% in size; note: potency is the fitted concentration of half-maximal effect
Chain of Cytochrome P450 2C9 (Homo sapiens) (P11712 whole entry, looked up): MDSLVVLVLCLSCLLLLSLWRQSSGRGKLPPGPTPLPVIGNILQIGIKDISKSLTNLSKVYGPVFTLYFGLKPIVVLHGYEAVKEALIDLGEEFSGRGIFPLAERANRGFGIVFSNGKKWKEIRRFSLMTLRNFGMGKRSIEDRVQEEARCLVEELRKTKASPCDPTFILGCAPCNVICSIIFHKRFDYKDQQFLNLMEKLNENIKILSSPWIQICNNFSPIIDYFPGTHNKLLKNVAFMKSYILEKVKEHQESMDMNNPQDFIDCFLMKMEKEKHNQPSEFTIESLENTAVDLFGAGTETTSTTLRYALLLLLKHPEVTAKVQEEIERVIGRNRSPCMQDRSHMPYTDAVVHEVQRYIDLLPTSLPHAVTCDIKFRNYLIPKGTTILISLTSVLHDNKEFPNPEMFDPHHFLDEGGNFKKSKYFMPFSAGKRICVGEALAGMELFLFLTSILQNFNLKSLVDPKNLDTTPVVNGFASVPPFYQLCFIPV
How it was run: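 Human CYP2C9 (10nM) with Luciferin-H at 100uM (its KM) in 25mM KPO4; compound preincubated 10 min at 37C, then NADPH regeneration for 60 min at 37C. Luciferin read by luminescence after detection reagent; normalized to 57uM sulphaphenazole as full inhibition.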

[10] = biological target: Cytochrome P450 2D6 (Homo sapiens) (UniProt P10635); assay: qHTS Assay for Inhibitors and Substrates of Cytochrome P450 2D6 (AID 891);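 note: luciferin methyl ether substrate demethylated by CYP2D6 with NADPH regeneration; nearly all actives have a fitted effect of over 60% in size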
How it was run: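 Luminescent read-out of luciferin formed by 5 nM human CYP2D6 demethylating 30 uM Luciferin-ME EGE (Km level) over 60 min at room temperature after NADPH regeneration addition. Data normalized to full inhibition by 1.43 uM quinidine.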

[11] = biological target: Cytochrome P450 2C19 (Homo sapiens) (UniProt P33261); assay: qHTS Assay for Inhibitors and Substrates of Cytochrome P450 2C19 (AID 899); note: nearly all actives have a fitted effect of over 60% in size; note: potency is the fitted concentration of half-maximal effect
Chain of Cytochrome P450 2C19 (Homo sapiens) (P33261 whole entry, looked up): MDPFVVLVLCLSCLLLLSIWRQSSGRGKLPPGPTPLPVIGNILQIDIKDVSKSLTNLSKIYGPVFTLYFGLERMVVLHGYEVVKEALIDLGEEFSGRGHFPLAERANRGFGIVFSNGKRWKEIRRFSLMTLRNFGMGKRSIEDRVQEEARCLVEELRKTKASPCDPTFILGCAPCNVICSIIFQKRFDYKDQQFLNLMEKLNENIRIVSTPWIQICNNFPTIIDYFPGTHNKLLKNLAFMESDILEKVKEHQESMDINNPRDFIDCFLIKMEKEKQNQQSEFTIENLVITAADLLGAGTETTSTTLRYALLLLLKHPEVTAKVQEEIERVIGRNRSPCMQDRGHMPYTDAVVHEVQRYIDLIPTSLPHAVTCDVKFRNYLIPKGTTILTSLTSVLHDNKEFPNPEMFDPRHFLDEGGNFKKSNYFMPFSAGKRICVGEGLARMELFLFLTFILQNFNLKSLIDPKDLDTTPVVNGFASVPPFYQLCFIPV
How it was run: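 5 nM human CYP2C19 with 10uM Luciferin-H EGE (at KM) in 50mM KPO4, compound preincubated 10 min at 37C, then NADPH regeneration for 60 min at 37C. Luciferin read by luminescence after detection reagent; normalized to 57uM ketoconazole as full inhibition.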

[12] = biological target: Guanine nucleotide-binding protein G(i) subunit alpha-1 (Homo sapiens) (UniProt P63096); assay: qHTS Assay for Inhibitors of RGS12 GoLoco Motif Activity (Green Fluorophore) (AID 879);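 note: negative values mean loss of peptide binding seen as reduced polarization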
Chain of Guanine nucleotide-binding protein G(i) subunit alpha-1 (Homo sapiens) (P63096 whole entry, looked up): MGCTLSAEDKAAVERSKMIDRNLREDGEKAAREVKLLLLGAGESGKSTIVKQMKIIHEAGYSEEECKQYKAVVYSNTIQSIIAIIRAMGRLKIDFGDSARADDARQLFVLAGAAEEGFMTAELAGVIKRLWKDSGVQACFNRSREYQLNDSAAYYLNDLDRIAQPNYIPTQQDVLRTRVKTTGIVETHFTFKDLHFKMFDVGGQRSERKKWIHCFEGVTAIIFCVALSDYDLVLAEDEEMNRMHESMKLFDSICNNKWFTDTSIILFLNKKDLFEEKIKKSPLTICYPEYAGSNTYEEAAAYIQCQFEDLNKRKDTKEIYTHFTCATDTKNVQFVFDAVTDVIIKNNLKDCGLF
How it was run: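 A drop in FITC polarization marked displacement of the FITC-tagged RGS12 GoLoco peptide (10 nM) from Gαi1 (50 nM). Compounds were incubated 10 min at room temperature in Tris pH 7.5 buffer containing 150 mM NaCl, 0.1 mM GDP and 0.05% NP40; unlabeled peptide titration served as control.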

[13] = qHTS Assay for Identification of Small Molecule Antagonists for NFkB Signaling Pathway (AID 895; active = well fitted inhibition curve with a large enough effect in the signal ratio, with a control signal flat, not every such curve was filed as active; the % refers to the signal ratio; note: potency is the fitted concentration of half-maximal effect)
How it was run: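 ME-180 NFkB-bla cells (beta-lactamase under NFkB response element), plated overnight, treated with compound then 10 pM TNF alpha (about EC50) for 5 hrs at 37 C. LiveBLAzer FRET read at 460/530 nm emission, 405 nm excitation.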

[14] = qHTS Assay for Identification of Small Molecule Agonists for Thrombopoietin (TPO) Signaling Pathway (AID 917)
How it was run: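 Ba/F3 (mouse) + hTPO receptor + GpIIb-promoter luciferase; IL-3 withdrawn overnight; compound + 26 pM TPO (EC50), 24 hrs, 37 C, 5% CO2; Steadylite luminescence, 10 min RT.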

[15] = biological target: Muscarinic acetylcholine receptor M1 (Rattus norvegicus) (UniProt P08482); assay: qHTS Assay for Antagonists of Acetylcholine Muscarinic M1 Receptor: Measurement of IP-One Response (AID 944); note: nearly all actives have a fitted effect of over 75% in size
Chain of Muscarinic acetylcholine receptor M1 (Rattus norvegicus) (P08482 whole entry, looked up): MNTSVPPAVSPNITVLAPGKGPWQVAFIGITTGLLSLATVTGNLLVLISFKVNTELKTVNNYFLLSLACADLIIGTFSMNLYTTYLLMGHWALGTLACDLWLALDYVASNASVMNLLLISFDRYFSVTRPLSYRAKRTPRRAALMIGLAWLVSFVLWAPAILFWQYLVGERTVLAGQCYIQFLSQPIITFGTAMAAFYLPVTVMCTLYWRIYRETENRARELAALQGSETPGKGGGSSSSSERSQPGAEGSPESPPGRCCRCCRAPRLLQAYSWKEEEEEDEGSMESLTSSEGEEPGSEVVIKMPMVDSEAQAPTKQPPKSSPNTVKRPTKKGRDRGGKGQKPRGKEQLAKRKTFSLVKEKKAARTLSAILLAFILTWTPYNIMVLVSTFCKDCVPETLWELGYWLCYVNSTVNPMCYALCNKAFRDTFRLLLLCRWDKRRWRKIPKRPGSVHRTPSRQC
How it was run: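 Read-out: HTRF competition between d2-IP1 and Eu-cryptate anti-IP1 antibody, emission 620 and 665 nm. Stimulus was carbachol, EC80 (200 nM), for 30 min in M1-CHO cells (rat receptor), after 10 min compound pre-treatment.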

[16] = biological target: Pyruvate kinase (Leishmania mexicana) (UniProt Q27686); assay: qHTS Validation Assay for Inhibitors of Leishmania Mexicana Pyruvate Kinase (AID 945)
Chain of Pyruvate kinase (Leishmania mexicana) (Q27686 2-499 E452W): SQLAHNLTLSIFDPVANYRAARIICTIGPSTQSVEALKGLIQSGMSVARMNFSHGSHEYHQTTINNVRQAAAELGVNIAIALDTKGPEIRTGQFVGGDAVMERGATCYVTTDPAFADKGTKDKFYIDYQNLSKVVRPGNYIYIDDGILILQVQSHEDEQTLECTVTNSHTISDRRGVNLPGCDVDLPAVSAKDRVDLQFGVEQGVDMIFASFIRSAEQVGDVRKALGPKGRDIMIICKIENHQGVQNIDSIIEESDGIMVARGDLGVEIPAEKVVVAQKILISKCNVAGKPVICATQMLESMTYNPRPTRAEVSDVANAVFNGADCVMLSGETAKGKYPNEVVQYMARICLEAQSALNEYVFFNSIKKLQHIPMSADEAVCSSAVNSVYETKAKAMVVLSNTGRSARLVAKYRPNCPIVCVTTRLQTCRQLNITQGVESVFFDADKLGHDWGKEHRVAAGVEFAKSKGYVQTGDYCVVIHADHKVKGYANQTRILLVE
How it was run: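 Pyruvate kinase activity of E451W LmPYK (0.2 nM) was followed as ATP output after 1 h at room temperature with 0.5 mM PEP and 0.1 mM ADP, detected by PKLight luminescence.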

[17] = biological target: Pyruvate kinase PKM (Homo sapiens) (UniProt P14618); assay: qHTS Assay for Activators of Human Muscle Pyruvate Kinase (AID 954; active = well fitted curve in the direction sought with a large enough effect, not every such curve was filed as active)
Chain of Pyruvate kinase PKM (Homo sapiens) (P14618 whole entry, looked up): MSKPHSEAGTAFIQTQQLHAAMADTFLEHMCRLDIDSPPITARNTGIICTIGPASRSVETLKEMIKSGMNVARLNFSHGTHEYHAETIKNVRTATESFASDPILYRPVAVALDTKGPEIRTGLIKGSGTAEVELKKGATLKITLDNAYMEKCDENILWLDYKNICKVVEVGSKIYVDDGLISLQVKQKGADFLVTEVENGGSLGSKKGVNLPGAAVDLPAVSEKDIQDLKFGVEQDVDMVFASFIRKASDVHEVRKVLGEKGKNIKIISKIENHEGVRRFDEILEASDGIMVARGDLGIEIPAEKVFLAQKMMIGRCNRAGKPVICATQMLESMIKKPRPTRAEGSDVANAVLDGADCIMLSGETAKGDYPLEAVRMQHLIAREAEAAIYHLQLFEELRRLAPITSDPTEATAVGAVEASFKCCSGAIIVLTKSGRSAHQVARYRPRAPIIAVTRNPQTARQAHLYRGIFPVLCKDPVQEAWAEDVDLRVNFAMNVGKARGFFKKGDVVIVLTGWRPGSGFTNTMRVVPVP
How it was run: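 A coupled luminescent readout tracked ATP made from ADP by purified PKM2. Final conditions included 0.1 nM enzyme, PEP and ADP at 0.5 and 0.1 mM, pH 7.2 imidazole buffer with BSA, and a one-hour room-temperature reaction.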

[18] = biological target: Alpha-galactosidase A (Homo sapiens) (UniProt P06280); assay: Counterscreen for Glucocerebrosidase Inhibitors: qHTS Assay for Human alpha-Galactosidase at pH 4.5 (AID 992)
How it was run: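 Citrate buffer pH 4.5, Tween-20 0.005%. Enzyme 2 nM, substrate 80 uM, 20 min RT. Stop pH 10. Fluorescence Ex 365/Em 440. AC50 by Hill fit.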

[19] = biological target: alpha-glucosidase (Oryza sativa, rice) (UniProt Q653V4); assay: Counterscreen for Glucocerebrosidase Inhibitors: qHTS Assay for Rice alpha-Glucosidase at pH 5.0 (AID 997); note: potency is the fitted concentration of half-maximal effect
How it was run: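 Endpoint fluorogenic assay at pH 5.0: compounds (0.7 nM to 77 uM) titrated against 4 nM rice enzyme and 400 uM 4-MU-alpha-glucoside for 20 min at room temperature; NaOH/glycine stop, read ex 365/em 440 nm, Hill-fitted AC50.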

| Compound | activity change, negative = inhibition [1] | Potency [2] | activity change, negative = inhibition [3] | activity, negative = inhibition [4] | Potency [5] [µM] | Potency [6] [µM] | Potency [7] | Potency [8] | Potency [9] | Potency [10] | Potency [11] | outcome [12] | Potency [13] | outcome [14] | Potency [15] | outcome [16] | outcome [17] | outcome [18] | Potency [19] |
| --- | --- | --- | --- | --- | --- | --- | --- | --- | --- | --- | --- | --- | --- | --- | --- | --- | --- | --- | --- |
| N[C@H](Cc1ccc(O)c(I)c1)C(=O)O | 6.16% [at 38 µM] | inactive | 8.86% [at 38 µM] | -3.36% [at 38 µM] | > 46 | > 46 | inactive | inactive | inactive | inactive | inactive |  |  |  |  |  |  |  |  |
| CC(C)C[C@H](NC(=O)[C@@H](O)[C@@H](N)Cc1ccccc1)C(=O)O | 16.3% [at 38 µM] and 2.81% [at 38 µM] | inactive | -15.3% [at 38 µM] and -3.04% [at 38 µM] | 25.1% [at 38 µM] and 3.44% [at 38 µM] | > 46 | > 46 | inactive | inactive |  |  |  | inactive | 1.58 µM (active) | inactive | inactive | inactive | inactive | inactive | inactive |
| OC[C@@H]1NC[C@@H](O)[C@@H](O)[C@H]1O | 0.931% [at 38 µM] | inactive | 1.96% [at 38 µM] | -28.2% [at 38 µM] | > 46 | > 46 | inactive | inactive |  |  |  | inactive | inactive | inactive | inactive |  | inactive | inactive | 0.0794 µM (active) |
| CC(C)N(Cc1ccccc1)S(=O)(=O)c1n[nH]c(C(C)(C)C)n1 | -0.248% | inactive | 4.29% | -2.12% | > 46 | > 9.22 | inactive | inactive | 3.98 µM (active) |  |  |  |  |  |  |  |  |  |  |
| CCCCCCCCCC[Si](C)(C)CCC(=O)N[C@@H](Cc1ccc(C)cc1)c1ccccc1 | 20.2% [at 38 µM] | 31.6 µM (active) | -7.96% [at 38 µM] | -5.69% [at 38 µM] | > 46 | > 46 | inactive | inactive |  |  | inactive | inactive |  |  | inactive | inactive | inactive | inactive | inactive |
| O=c1[nH]c2[nH]c(=S)[nH]c(=S)c2[nH]1 | -13.3% | 3.98 µM (active) | -1.66% | 15.5% | > 46 | > 9.22 | inactive | inactive | 1.26 µM (active) |  | 0.631 µM (active) |  |  |  |  |  |  |  |  |
| Nc1nc(N)c2nc(CNc3ccc(C(=O)N[C@H](CCC(=O)O)C(=O)O)cc3)cnc2n1 | 1.47% [at 38 µM] | inactive | 13.5% [at 38 µM] | -0.643% [at 38 µM] | > 46 | > 46 | inactive | inactive |  |  |  | inactive |  | inactive |  | inactive | inactive | inactive | inactive |
| C[C@H](O)[C@H](O)[C@@H]1CNc2nc(N)[nH]c(=O)c2N1 | 7.68% [at 38 µM] | inactive | 7.39% [at 38 µM] | 18.8% [at 38 µM] | > 46 | > 46 | inactive | inactive |  |  |  | inactive |  | inactive | inactive |  | inactive |  | inactive |
| CCCCCCCCCCCCCCC/C=C\[C@H](O)[C@@H](NC(=O)CCCCCCCCCCCCC)OC (tested in a mixture with another compound) | 15.5% [at 38 µM] | inactive | 13% [at 38 µM] | -20.2% [at 38 µM] | > 46 | > 46 | inactive | inactive |  |  |  | inactive |  | inactive | inactive | inactive | inactive |  | inactive |
